Source: PubChem
TIM10 inh: growth inhibitors of TIM10 yeast strain. S. cerevisiae TIM10 strain growth, BacTiter-Glo luminescence, 24 h. inhibition, % at 10 µM. 330,000 tested, 1.4% active;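 active = inhibition of 40% or more at the single tested concentration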;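 also: wild-type TIM10 isogenic control strain grown at permissive 25 °C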
tim23-1 inh: tim23-1 yeast growth inhibition | S. cerevisiae tim23-1 growth, BacTiter-Glo luminescence, 24 h | inhibition, % at 20 µM | AID 463212 | 330,000 tested, 1.3% active;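 active = growth inhibition of the mutant yeast at or above 50%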;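 also: temperature-sensitive mutant grown at 25 °C; plate controls were DMSO-treated mutant yeast for no effect and medium wells lacking yeast for full effect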
Calb FLC: C. albicans growth modulation with fluconazole; 300,000 tested, 0.57% active; C. albicans CaCi-2 (fluconazole-resistant clinical isolate) + fluconazole, Alamar Blue growth, 48 h; growth inhibition, % (test concentration not listed); AID 1979;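 active = growth inhibition above about 58% in most replicates, limit read from the data, passing the limit was not always enough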;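 also: all wells also contain fluconazole at 8 µg/ml as a sub-toxic cotreatment; 0% = median of DMSO wells and 100% = median of geldanamycin control wells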
SKKanGAS inh: blocks kanamycin growth of S. pyogenes SKKanGAS strain | BacTiter-Glo, 6 h | inhibition, % at 7.5 µM | 300,000 tested, 1.3% active | AID 1662;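 active = mean replicate score, as percent of positive control median, at least 50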;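 also: strain carries kanamycin resistance gene driven by streptokinase promoter and grows in 40 µg/ml kanamycin; loss of luminescence reflects streptokinase promoter inhibition or plain growth inhibition; 0% = median of DMSO wells and 100% = positive control at its reference dose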
tim10-1 inh: tim10-1 yeast growth inhibition | S. cerevisiae tim10-1 ts strain growth, BacTiter-Glo, 24 h | AID 463190 | inhibition, % at 20 µM | 330,000 tested, 2.2% active;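 active = inhibition of at least 40%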;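 also: mutant grown at 25 °C; 0% = DMSO wells with yeast and 100% = wells holding no yeast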
PfHsp90 set2: growth inhibition of yeast expressing Plasmodium Hsp90; S. cerevisiae expressing PfHsp90, BacTiter-Glo ATP, 48 h; yeast lacking PDR1 and PDR3 efflux regulators; inhibition, % at 9.4 µM; 310,000 tested, 0.32% active; AID 504621;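 active = every replicate shows inhibition above about 80%, whatever the replicate mean, limit read from the data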;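 also: 0% = DMSO neutral controls and 100% = 20 µM radicicol positive controls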
tim10-1 confirm: confirmation of tim10-1 mutant yeast growth inhibitors. shares compounds with tim10-1 inh. S. cerevisiae tim10-1 ts strain growth, BacTiter-Glo, 24 h. inhibition, % at 20 µM. 7,400 tested, 56% active;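 active = inhibition of yeast growth at or above a set limit in either of two repeat tests at 20 µM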;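 also: tim10-1 mutant grown at permissive 25 °C to find synthetic lethal compounds; 0% = DMSO yeast wells and 100% = medium wells without yeast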
TIM10 conf: TIM10 yeast growth inhibition, confirmed; inhibition, % at 10 µM; S. cerevisiae tim10 strain growth, BacTiter-Glo luminescence, 24 h; shares compounds with TIM10 inh; 4,600 tested, 63% active;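 active = inhibition of yeast growth at or above a set limit in either of two replicates at 10 µM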;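 also: this counterscreen used the strain with wild-type TIM10; 0% = yeast with DMSO and 100% = medium wells lacking yeast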
tim23-1 conf: tim23-1 yeast growth inhibition, confirmed; shares compounds with tim23-1 inh; S. cerevisiae tim23-1 growth, BacTiter-Glo luminescence, 24 h; inhibition, % at 20 µM; 4,400 tested, 83% active; AID 463218;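 active = inhibition above about 39% in either of two replicate wells at 20 µM, limit read from the data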;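 also: temperature-sensitive tim23-1 mutant grown at 25 °C; 0% = DMSO wells with yeast and 100% = medium wells without yeast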
Starred values were filed as active, the others as inactive; ? = inconclusive; · = not tested or not shown. Sampled rows, rich in hits. Any-hit rate of the full collection: about 4.7%.

SMILES	TIM10 inh	tim23-1 inh	Calb FLC	SKKanGAS inh	tim10-1 inh	PfHsp90 set2	tim10-1 confirm	TIM10 conf	tim23-1 conf
CC(C)(C)c1ccc(C(=O)NNC(=O)c2cccc(Br)c2)cc1	-16.0	2.9	-0.8	0.2	-10.3	5.7	·	·	·
N#C/C(=C\c1cc(Cl)cc(Cl)c1O)C(=O)NC1CCCCC1	38.4	54.0*	4.5	6.0	49.3*	-20.6	28.9	·	57.7*
C=CCNC(=O)/C(C#N)=C\c1cc(Cl)c(OCC)c(OC)c1	66.7*	82.4*	-0.1	2.8	79.4*	-22.5	79.1*	73.3*	84.3*
CCC(C)NC(=O)CN(C1CCCCC1)S(=O)(=O)c1ccc(F)cc1 (stereo not drawn)	-4.8	19.1	-8.4	0.3	10.3	7.7	·	·	·
CCSc1nsc(NC(=O)Nc2cccc(F)c2)n1	68.6*	77.6*	-7.0	66.1*	61.2*	-4.7	71.8*	60.2*	83.8*
O=[N+]([O-])c1ccc(-c2cn(-c3ccccc3F)c(=S)[nH]2)cc1	2.8	-0.6	5.4	-1.4	12.5	-4.9	·	·	·
CC(OC(=O)c1cccc(-n2cnnn2)c1)c1nc2ccccc2c(=O)[nH]1 (stereo not drawn)	2.9	3.8	·	·	9.6	-2.0	·	·	·
N/C(Cc1cccs1)=N\OC(=O)COc1ccc(Br)cc1Cl	38.1	68.3*	-20.3	22.2	58.3*	12.6	59.4*	·	86.6*
Cc1cc(C)cc(NC(=O)N2CCCN(Cc3c(F)cccc3Cl)CC2)c1	17.2	14.6	0.1	1.9	20.0	12.1	·	·	·
Clc1cccc(N2CCN(CCCN3CCN(c4ccccc4)CC3)CC2)c1	·	·	·	·	·	-15.5	·	·	·
CN1CCN(/N=C/c2ccc(N(c3ccccc3)c3ccccc3)cc2)CC1	29.6	76.3*	4.2	9.6	49.6*	-55.7	-35.0	·	38.2
CCOc1c(Br)cc(/C=C(\C#N)C(=O)NC2CC2)cc1OC	56.2*	86.6*	1.6	0.7	84.7*	19.5	77.7*	66.8*	83.6*
O=C(C[n+]1cn(C(F)F)c2ccccc21)c1ccc(Br)cc1	72.0*	54.7*	?	0.9	64.1*	-5.4	65.3*	64.6*	26.9
CC(C)(C)C(=O)O/N=C(\N)Cc1ccc(-c2csnn2)cc1	47.4*	51.4*	-5.6	7.3	75.0*	-4.2	82.2*	52.2*	29.6
c1ccc(Nc2nc(-c3ccccc3)nc3ccccc23)cc1	26.6	65.0*	3.9	-3.7	47.0*	-19.3	26.5	·	49.2*
O=C(c1nnsc1S(=O)c1ccc(Cl)cc1)N1CCOCC1 (stereo not drawn)	33.3	57.4*	-16.8	36.0	60.5*	-31.1	42.4*	·	90.0*
COc1ccc(N=c2ssnc2Cl)cc1	17.6	60.9*	3.7	6.4	52.7*	-57.8	34.7*	·	80.3*
CC(C)Oc1ccc(CNC(=S)Nc2ccccc2)cc1Cl	11.4	35.3	0.3	-5.8	36.6	-11.1	·	·	·
CCCn1c(=O)c(C(=O)NCc2ccccn2)c(O)c2ccccc21	41.9*	60.3*	·	·	40.9*	9.8	21.1	35.8*	57.5*
Oc1c(Br)cc(Br)cc1C=NCc1ccc(F)cc1	19.2	79.2*	-28.9	8.2	50.6*	99.0*	17.5	·	85.2*
CCN1N=C(c2ccccc2)Cn2c1nc1ccccc12	27.6	51.9*	44.3	-6.0	42.5*	-77.5	44.2*	·	46.0*
O=C(NN=C(c1ccccc1)c1ccccn1)c1ccccc1	10.7	47.5	·	·	10.5	-6.7	·	·	·
CC(C)(C)c1cc(N2CCOCC2)n2ncc(-c3ccccc3)c2n1	2.6	18.2	1.1	10.1	23.5	-25.3	·	·	·
COc1ccc(-c2c(-c3ccccc3OC)oc3ccccc23)cn1	6.9	25.8	·	·	11.4	-1.4	·	·	·
CCOc1ccccc1C(=O)N/N=C/c1coc2ccc(Cl)cc2c1=O	70.7*	68.3*	-1.9	·	67.1*	22.6	53.8*	21.6	68.9*
SMILES	TIM10 inh	tim23-1 inh	Calb FLC	SKKanGAS inh	tim10-1 inh	PfHsp90 set2	tim10-1 confirm	TIM10 conf	tim23-1 conf
O=C(OCC(=O)N1CCCc2ccccc21)c1c(F)cccc1F	3.5	17.3	-3.2	-15.4	23.7	18.4	·	·	·
CCOc1ccc2c(c1)C(c1ccc(C)cc1)=NNC(c1ccc(OC)cc1)=N2	-0.4	27.7	-20.8	-3.7	-3.9	-13.5	·	·	·
COC(=O)C(C)N(C(=O)c1cccc(Cl)c1)c1c(C)cccc1C (stereo not drawn)	30.2	35.2	14.2	0.1	34.6	3.9	·	·	·
CCOC(=O)COc1cc(OCC(=O)OCC)c2c3c(c(=O)oc2c1)CCCC3	-7.2	22.2	3.9	5.1	28.8	-4.4	·	·	·
COc1ccccc1C(=O)OCC(=O)Nc1cccc(S(=O)(=O)N2CCCC2)c1	2.6	22.4	·	·	20.2	8.0	·	·	·
O=C(c1ccco1)N1CCN(C(=O)c2ccc(-c3cccc(C(F)(F)F)c3)o2)CC1	-13.0	23.3	5.6	3.1	0.2	-22.5	·	·	·
CCSC1=NCCN1C(=O)Cc1ccc(-c2ccccc2)cc1	76.5*	66.9*	-7.5	-1.3	77.5*	·	75.8*	74.3*	35.6
COc1ccccc1Nc1nc(C)cc(C)n1	-4.3	1.6	-1.4	-1.5	4.5	-7.3	·	·	·
COc1cc(OC)cc(-c2nc3ccccc3c(=O)n2OC(=O)c2ccc(Br)cc2)c1	61.5*	58.1*	-5.7	8.7	48.9*	1.3	38.3*	34.5*	72.0*
COC(=O)COc1coc(CN2CCN(c3cccc(Cl)c3)CC2)cc1=O	6.3	9.5	0.7	-2.8	-0.2	14.6	·	·	·
O=C(/C=C/Sc1ccccc1)c1ccc(Cl)cc1	37.4	59.0*	16.6	0.1	51.0*	8.6	47.0*	·	45.9*
Cc1ccc(C(=O)Sc2cccccc2=O)cc1	73.2*	89.3*	-3.4	37.3	74.1*	104.0*	76.8*	89.3*	-27.8
Cc1ccc(C)c(C(=O)CCC(=O)Nc2ccc(N3CCN(C)CC3)cc2C)c1	-1.7	3.5	·	·	1.4	-0.4	·	·	·
Cc1nc2ccccn2c1C(=O)OCC#N	9.6	-2.2	18.4	1.8	12.2	1.6	·	·	·
O=C1/C(=C/c2cccc(F)c2)Oc2cc(O)ccc21	23.9	51.5*	10.0	1.0	51.7*	21.7	38.8*	·	70.8*
Cc1cc(=O)n2nc(N3CCCC3C(=O)Nc3cccc(F)c3)sc2n1 (stereo not drawn)	-1.9	2.4	2.5	0.3	3.2	-8.1	·	·	·
O=C(Nc1nc2ccc(S(=O)(=O)N3CCCCC3)cc2s1)c1cccnc1	18.2	23.1	35.5	6.5	28.6	·	·	·	·
